{"source": "PubChem BioAssay (Tox21)", "note": "Results filed as inconclusive are left out. Where a call stands in place of a potency, no number is given. Calls of active or inactive are those of the source. Calls follow the shape of the dose curve; as a rule, active = well fitted cell-killing curve with a large enough effect in the repeat runs; inconclusive = weak or mixed curves, or effect the other way; inactive = flat fitted curve, though single readings scatter. Potency is read from the fitted curve at half-maximal effect.", "data": [{"experiment": "qHTS RealTime-Glo MT Cell Viability Assay in HEK293 cells - 24 hour (AID 1224886); also: nearly all actives have a fitted effect of over 50% in size; as to activity change, negative = cytotoxicity: top concentration of the series differs between compounds", "conditions": "RealTime-Glo luminescence; series mostly up to 76.8 µM; activity change, negative = cytotoxicity: at the top concentration", "in_short": "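Tox21 10K qHTS, HEK293, 600 cells/well, RealTime-Glo reagent co-dispensed with cells; 5 h preincubation, compound by pintool, 37 C, luminescence at 0–40 h.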", "values": [{"compound": "CC1=C(/C=C/C(C)=C/C=C/C(C)=C/CO)C(C)(C)CCC1", "Potency": "inactive"}, {"compound": "COC(=O)c1ccccc1O", "Potency": "inactive"}, {"compound": "Oc1ccc2ccccc2c1N=Nc1ccccc1", "Potency": "inactive"}, {"compound": "C[C@@H](O)[C@H]1C(=O)N2C(C(=O)O)=C(S[C@@H]3CN[C@H](C(=O)N(C)C)C3)[C@H](C)[C@H]12", "Potency": "inactive"}, {"compound": "C=C1CC[C@H](O)CC1=C/C=C1\\CCC[C@]2(C)[C@@H]([C@H](C)/C=C/[C@H](C)C(C)C)CC[C@@H]12", "Potency": "43.6 µM (active)"}, {"compound": "CCc1ccc(O)cc1", "Potency": "inactive"}, {"compound": "COC(=O)c1ccc(C(=O)OC)cc1", "activity change, negative = cytotoxicity": "0.185% (inactive)"}, {"compound": "OCC#CCO", "Potency": "inactive"}, {"compound": "CN(C)c1cccc(O)c1", "Potency": "inactive"}, {"compound": "COCC(=O)O", "Potency": "inactive"}, {"compound": "CC1=CC[C@H]2C[C@@H]1C2(C)C", "Potency": "inactive"}, {"compound": "CC(C)(C)C1CCC(O)CC1", "note": "(centres undefined)", "Potency": "inactive"}, {"compound": "O=S(=O)(O)c1cc(S(=O)(=O)O)c2c(N=Nc3ccccc3)c(O)ccc2c1", "activity change, negative = cytotoxicity": "-21.1% (inactive)"}, {"compound": "CC#C[C@]1(O)CC[C@H]2[C@@H]3CCC4=CC(=O)CCC4=C3[C@@H](c3ccc(N(C)C)cc3)C[C@@]21C", "Potency": "49 µM (active)"}, {"compound": "S=c1nc[nH]c2nc[nH]c12", "Potency": "19 µM (active)"}, {"compound": "O=C(Cl)c1c(Cl)c(Cl)c(C(=O)Cl)c(Cl)c1Cl", "activity change, negative = cytotoxicity": "14% (inactive)"}, {"compound": "Nc1nc2ncc(CNc3ccc(C(=O)N[C@@H](CCC(=O)O)C(=O)O)cc3)nc2c(=O)[nH]1", "Potency": "inactive"}, {"compound": "CC1Cc2ccccc2N1NC(=O)c1ccc(Cl)c(S(N)(=O)=O)c1", "note": "(centres undefined)", "Potency": "inactive"}, {"compound": "C=C(C)C(=O)OCC(CC)(COC(=O)C(=C)C)COC(=O)C(=C)C", "Potency": "inactive"}, {"compound": "CCCCCCCCCCCCOCC1CO1", "note": "(centres undefined)", "activity change, negative = cytotoxicity": "-6.54% (inactive)"}, {"compound": "CC(C)n1c(/C=C/[C@@H](O)C[C@@H](O)CC(=O)O)c(-c2ccc(F)cc2)c2ccccc21", "Potency": "inactive"}, {"compound": "NC(=O)NNc1ccccc1", "Potency": "inactive"}, {"compound": "O=C(c1cc(O)c(O)c(O)c1)c1ccc(O)c(O)c1O", "Potency": "inactive"}, {"compound": "O=C(Oc1ccccc1)c1ccc(O)cc1", "activity change, negative = cytotoxicity": "-14.3% (inactive)"}, {"compound": "CCc1ccccc1O", "activity change, negative = cytotoxicity": "-0.579% (inactive)"}, {"compound": "Cc1cc(O)cc(C)c1Cl", "Potency": "inactive"}, {"compound": "CCOC(=O)/C=C\\C(=O)OCC", "Potency": "inactive"}, {"compound": "CC1=C(CC(=O)O)c2cc(F)ccc2/C1=C\\c1ccc(S(C)=O)cc1", "note": "(centres undefined)", "Potency": "inactive"}, {"compound": "Nc1cc(-c2ccncc2)c[nH]c1=O", "Potency": "inactive"}, {"compound": "CCCCCCCCCCC=CC1CC(=O)OC1=O", "note": "(centres undefined)", "Potency": "inactive"}, {"compound": "C=CC(=O)OCCCCCCCC(C)C", "activity change, negative = cytotoxicity": "7.52% (inactive)"}, {"compound": "CCCCOCCOCCOC(=O)CCCCC(=O)OCCOCCOCCCC", "Potency": "inactive"}, {"compound": "O=C(O)c1ccc([N+](=O)[O-])cc1", "Potency": "inactive"}, {"compound": "CC1(C)CC(N=C=O)CC(C)(CN=C=O)C1", "note": "(centres undefined)", "Potency": "inactive"}, {"compound": "NC(=O)/N=N/C(N)=O", "Potency": "inactive"}, {"compound": "CNC[C@H](O)[C@@H](O)[C@H](O)[C@H](O)CO", "Potency": "inactive"}, {"compound": "CC(=O)Nc1ccc(C(=O)O)cc1", "Potency": "inactive"}, {"compound": "O=C1O[C@H](CO)[C@@H](O)[C@H](O)[C@H]1O", "Potency": "inactive"}, {"compound": "C=C(C)C(=O)OCCCCCC", "Potency": "inactive"}]}]}
